In all, about 320,000 compounds went through this assay and about 480 (0.15%) were called active. Inconclusive results (about 1%) are left out. Rule as the data show it: active = inhibition above about 26% (passing the limit was not always enough); inconclusive = no clear call, values can overlap the other calls. Many of the other results were omitted from the sample, so actives are more common in it than they were.
Target: Histone deacetylase 3 (Homo sapiens) (UniProt O15379)
Experiment: inhibition of human HDAC3 enzyme activity – biochemical, fluorescence, cell-free homogeneous, primary screen (AID 2718)
Details: recombinant HDAC3, fluorogenic peptide/trypsin coupled, at 8.3 µM, active compounds read high

Histone deacetylase 3 (Homo sapiens), sequence (O15379 whole entry, looked up): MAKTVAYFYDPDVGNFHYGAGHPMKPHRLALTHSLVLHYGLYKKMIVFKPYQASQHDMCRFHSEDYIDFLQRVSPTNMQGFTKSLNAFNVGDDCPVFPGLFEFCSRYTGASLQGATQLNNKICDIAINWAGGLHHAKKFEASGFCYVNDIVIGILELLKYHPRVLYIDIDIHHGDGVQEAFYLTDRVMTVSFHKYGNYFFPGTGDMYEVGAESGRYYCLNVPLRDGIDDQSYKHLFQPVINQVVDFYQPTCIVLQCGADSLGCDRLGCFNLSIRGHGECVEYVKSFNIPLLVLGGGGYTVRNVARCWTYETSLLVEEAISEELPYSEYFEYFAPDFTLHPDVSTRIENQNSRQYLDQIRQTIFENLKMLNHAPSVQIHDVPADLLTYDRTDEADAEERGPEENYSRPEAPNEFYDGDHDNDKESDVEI

inhibition, inactive:
O=C(COC(=O)c1cc[n+]([O-])cc1)Nc1ccc(Cl)c(C(F)(F)F)c1 -1.85%
CCCCOc1ccc(N(CC(=O)NCC2CCCO2)C(=O)CCC(=O)Nc2cc(C)ccn2)cc1 (configuration not stated) 1.38%
Cc1ccc(S(=O)(=O)N2CCN(C(=O)CN3C(=O)NC(C)(c4ccc(Cl)cc4)C3=O)CC2)c(C)c1 (configuration not stated) -0.669%
Fc1ccccc1-c1cc2cc3c(cc2cn1)OCO3 0.895%
COc1ccc(C(=O)n2nc(-c3ccc(C)cc3)nc2N)cc1OC 9.8%
CC(C)CC1(C)NC(=O)N(CC(=O)Nc2ccc3c(c2)OCCO3)C1=O (configuration not stated) 0.72%
Cc1ccc(C(=O)NNC(=O)CSc2nnc3ccccn23)cc1 -19.4%
O=C(COC(=O)CCCNC(=O)c1ccc(Cl)cc1)Nc1cc(Cl)ccc1Cl -2.2%
Cc1ccc(NC(=O)CN(C)C(=O)c2ccc(Cl)c(S(=O)(=O)NCc3ccco3)c2)cc1 1.2%
CCOC(=O)C1CCN(CCC(=O)Nc2cccc(C)c2)CC1 1.84%
COCCN(CCOC)S(=O)(=O)NC[C@H]1O[C@@H](n2cnc3c(N)ncnc32)[C@H](O)[C@@H]1O -1.58%
CCC(=O)c1ccc(OCC(=O)Nc2ccc(N3CCCCC3)cc2)cc1 -1.33%
COCCNC(=O)CCCN1C(=O)c2ccccc2Sc2ncccc21 2.45%
CCN(C[C@H]1N[C@@](CC)(C(=O)OC)[C@H]2C(=O)N(Cc3ccccc3)C(=O)[C@@H]12)S(=O)(=O)c1ccc(C(F)(F)F)cc1 4.73%
CCN(CC)S(=O)(=O)c1ccc2c3c(cccc13)C(=O)S2 3.45%
CC(=O)c1cccc(OCC(=O)OCC(=O)Nc2cc(S(=O)(=O)N3CCCCC3)ccc2C)c1 0.557%
CC1(C)CC[C@@]2(C(=O)O)C(C1)C1=CCC3[C@@]4(C)CC[C@H](O)C(C)(C)C4CC[C@@]3(C)[C@]1(C)C[C@H]2O (some centres not stated) -0.0116%
O=C(CNC(=O)c1ccccc1F)OCC(=O)c1c[nH]c2ccccc12 1.43%
COCC(C)n1c(SCC(=O)NC2CCCCC2C)nc2ccccc2c1=O (configuration not stated) 0.838%
CC1(c2ccccc2)NC(=O)N(CC(=O)N2CC(=O)Nc3ccccc32)C1=O (configuration not stated) -0.182%
CSc1cccc(NC(=S)N(C(C)C)C(C)c2ccccn2)c1 (configuration not stated) -0.0363%
O=C(N/N=C/c1ccccn1)c1ccc(S(=O)(=O)N2CCCCCC2)cc1 -5.66%

Reference: PubChem BioAssay AID2718 (Broad Institute, 2010)
